Molecules are shown by their SMILES. “And” between values parts separate entries of the source, which are not always exact repeats. Equal values may be shown once. Out of some 110,000 compounds screened, about 190 (0.17%) were called active. Rule as the data show it: active = inhibition above about 50%; inactive = the rest. Shown is part of a subset that was picked to be rich in actives. Results with a measured potency or affinity are listed apart. A structure can be active in one record and inactive in another.

For the experiment, the target named is Dual specificity protein phosphatase 6 (Rattus norvegicus) (UniProt Q64346). Put plainly: inhibition of rat DUSP6 enzyme activity – biochemical, in vitro, primary screen (AID 425).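 Also: plate controls were vehicle for no effect and reference inhibitor for full effect.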 As to conditions: recombinant MKP-3 phosphatase activity, fluorescence; at 20 µM; stronger effect = higher value.
Sequence of Dual specificity protein phosphatase 6 (Rattus norvegicus) (Q64346 whole entry, looked up): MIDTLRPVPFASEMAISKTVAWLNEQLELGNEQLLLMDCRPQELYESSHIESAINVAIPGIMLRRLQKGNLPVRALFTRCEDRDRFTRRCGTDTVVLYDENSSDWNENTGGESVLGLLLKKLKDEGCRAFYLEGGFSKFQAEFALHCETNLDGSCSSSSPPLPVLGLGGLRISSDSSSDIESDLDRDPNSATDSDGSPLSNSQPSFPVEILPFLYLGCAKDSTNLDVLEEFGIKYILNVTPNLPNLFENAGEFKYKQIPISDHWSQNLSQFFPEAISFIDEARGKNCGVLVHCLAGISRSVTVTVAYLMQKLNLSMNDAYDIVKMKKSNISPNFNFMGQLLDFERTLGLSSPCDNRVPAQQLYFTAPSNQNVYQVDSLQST
One may read the inhibition as the relative decrease from the control value, in per cent. In the case of `COc1cc(Br)c(/C=C2/SC(=S)NC2=O)cc1OC`, the inhibition is -0.6% (inactive).

Take `O=C(Nc1ccc(Cl)c(-c2nc3ccccc3[nH]2)c1)c1cc2ccccc2o1`: the inhibition was 5% (inactive). On to `Cc1nn(-c2ccccc2)c(C)c1Sc1ccc(Br)cc1`, for which the inhibition was 0.2% (inactive).

On to `Cc1cc2nc(-c3cccc(NC(=O)c4ccc(Br)o4)c3)oc2cc1C`, for which the inhibition was 3.2% (inactive).

Regarding `Cc1ccc(C)n1-c1ccc(Cl)c(C(=O)O)c1`, the inhibition was 71.5% (active). The value for `COC(=O)C(C(=O)OC)C1=C/C(=N/S(=O)(=O)c2ccc(C)cc2)c2ccccc2C1=O` was 1.7% (inactive); that for `Cc1ccc(C)n1-c1ccc(CC(=O)O)cc1` was 25.5% (inactive). Consider `CN(c1ccc(C(=O)N2CCCCC2)cc1)S(=O)(=O)c1ccccc1`, for which the inhibition is 2.4% (inactive). For the compound `COc1ccc(OC)c(CN2C(=O)c3ccccc3C2C(=O)NCc2cccnc2)c1` (stereo not given), the inhibition was -10.2% (inactive). For `O=C1NC(=S)N/C1=C\c1ccc(-c2cccc([N+](=O)[O-])c2)o1`, the inhibition was 0.1% (inactive). For `c1ccc2c(-n3cnnn3)cccc2c1`, the inhibition was -8.8% (inactive).

As to `O=C(c1ccc(N2CCN(C(=O)c3ccccc3)CC2)cc1)c1cccc(F)c1`, the inhibition was 4.8% (inactive). The value for `CCOC(=O)c1c(NC(=S)NCc2ccccc2)sc2c1CCC2` was 0% (inactive). Then `CC(C)(C)c1cnnn1-c1ccc(NC(=O)c2ccc3c(c2)OCO3)cc1`, with -6.9% (inactive). Turning to `O=C1C(=Cc2ccc(I)o2)C(=O)c2ccccc21`, the inhibition was 15.6% (inactive). Then `COc1ccc(/C=C/C(=O)NCC(C)NC(=O)/C=C/c2ccc(OC)c(OC)c2)cc1OC` (stereo not given), with 1.7% (inactive).

As for `Clc1ccc(-c2ccc(/C=C\c3nc4ccccc4o3)o2)cc1`, the inhibition was 4.5% (inactive). The value for `CC1(C)CC(=O)C2=C(C1)OC1=C(C(=O)CC(C)(C)C1)C2c1ccc(-c2nnc(N)s2)cc1` was 5.6% (inactive); that for `C/C(=N\NC(=O)C1(C)CC1(Br)Br)c1ccc(Br)s1` (stereo not given) was 0.4% (inactive). On to `Cc1cccc(C(C)C)c1NC(=O)c1cccnc1`, for which the inhibition is -7.7% (inactive). Turning to `O=C1C(=O)c2ccccc2C(O)=C1c1ccc([N+](=O)[O-])cc1`, the inhibition is -1.5% (inactive).

In the case of `CCOc1ccc(CCNc2nc3c(c(=O)n(C)c(=O)n3C)n2CC)cc1OCC`, the inhibition is -1% (inactive).

With `Cc1c(C)n(O)c2ccc3nonc3c12`, the inhibition is 2.7% (inactive).

`CNc1ccc2[nH]nc3c2c1C(=O)c1ccccc1-3`: the inhibition is -22.4% (inactive).

For `O=C1NN(c2ccccc2)C(=O)/C1=C/c1ccc(-c2cccc([N+](=O)[O-])c2)o1`, the inhibition was 6.9% (inactive).

As for `O=[N+]([O-])c1ccc(S(=O)(=O)NCCOc2ccccc2Cl)cc1`, the inhibition is -1.1% (inactive). For the compound `Cc1nonc1NC1(O)C(=O)c2ccccc2C1=O`, the inhibition is 106% (active). Then `O=C(c1ccco1)N1CCN(S(=O)(=O)c2ccc(Br)s2)CC1`, with -14.7% (inactive); and `O=S(=O)(c1cc(Cl)cc(Cl)c1O)c1cc(Cl)cc(Cl)c1O`, with -3.1% (inactive); and `CN(C)c1ccc(NC(=S)Nc2ccccc2)cc1`, with 0.8% (inactive). In the case of `O=C1NC(=Nc2ccc(Br)cc2)S/C1=C\c1ccccc1[N+](=O)[O-]`, the inhibition is 1.9% (inactive). The value for `O=C(CSc1nc2ccc(N3C(=O)c4ccccc4C3=O)cc2s1)Nc1cccc([N+](=O)[O-])c1` was 14.1% (inactive); that for `O=[N+]([O-])c1ccc(C=Nc2ccc(Br)c(Cl)c2)s1` was -1.9% (inactive); that for `Cc1ccc(C)n1-c1cc(C(=O)O)cc(C(=O)O)c1` was 32.5% (inactive). The value for `O=C(Nc1ncc(Cc2ccc(Cl)c(Cl)c2)s1)c1ccccc1Cl` was 3.9% (inactive). Then `CC(Oc1ccc(Cl)cc1Cl)C(=O)N1CCN(Cc2ccccc2)CC1` (stereo not given), with -0.2% (inactive); and `O=C1NC(=S)N/C1=C/c1ccc2c(c1)OCO2`, with 5.3% (inactive); and `CN(C)c1ccc(C(C2=C(O)CC(C)(C)CC2=O)C2=C(O)CC(C)(C)CC2=O)cc1`, with 3.2% (inactive). Consider `N#Cc1ccc(N=Cc2cccc(O)c2O)cc1`, for which the inhibition was -1.9% (inactive). In the case of `COc1cccc(C(=O)Nc2ccc(OC(F)(F)F)cc2)c1`, the inhibition was 3.1% (inactive).

Consider `Brc1ccc(-c2nc(Cc3ccccc3)no2)cc1`, for which the inhibition was -2.5% (inactive). Then `COC(=O)c1ccc(-n2c(C)cc(/C=N/n3cnnc3)c2C)cc1`, with -6.7% (inactive); and `CC(C)(C)C(=O)CC(O)(c1ccccc1)C(F)(F)C(F)F` (stereo not given), with -1.8% (inactive). Regarding `O=C(Cn1c(NCCCO)nc2ccccc21)c1ccco1`, the inhibition is -11.1% (inactive). The value for `O=C(Cn1c(O)c(N=NC(=O)C(=O)Nc2ccc([N+](=O)[O-])cc2)c2ccccc21)Nc1ccccc1` was -0.4% (inactive); that for `CCN(CC)CCCNC(=O)c1cc2nc(-c3ccc([N+](=O)[O-])cc3)cc(C(F)(F)F)n2n1` was 1.9% (inactive).

In the case of `Cc1ccc(C(=O)c2nocc2C(=O)c2cccs2)cc1`, the inhibition is -9.8% (inactive). Then `CCc1ccc(OCC(=O)NCCN(C)C)c(Br)c1`, with -12% (inactive); and `O=[N+]([O-])c1cccc(S(=O)(=O)Nc2ccccc2-c2ccccc2)c1`, with -0.7% (inactive). On to `O=C(O)c1ccccc1-c1ccc(/C=c2\sc3nc4cc(Br)cnc4n3c2=O)o1`, for which the inhibition is 52.1% (active). As to `O=C(Nc1ccc(-c2nc3ccccc3[nH]2)cc1)c1ccccc1`, the inhibition is -0.7% (inactive). Regarding `C/C(=N\OCC(=O)N=Nc1c(O)n(CN2CCN(C)CC2)c2ccccc12)c1cccs1`, the inhibition was -0.1% (inactive).

`O=C(O)c1cccc2c1NC(c1ccc([N+](=O)[O-])cc1)C1CC=CC21` (stereo not given): the inhibition is 71.1% (active). Then `Cc1nc2ncccn2c1-c1csc(Nc2cccc(O)c2)n1`, with 2.7% (inactive).

For the compound `Oc1ccc(N=Cc2cc(Br)cc(Br)c2O)cc1`, the inhibition is 9.6% (inactive). With `COc1cc2c(C#N)c(N3CCOCC3)nc(N)c2c(N)n1`, the inhibition was -5.5% (inactive). The value for `Cc1ccc(C)n1-c1cc(C(=O)O)ccc1O` was 32.6% (inactive); that for `Oc1c(Br)cc(Br)cc1C=Nc1ccc(Br)c2cccnc12` was 52.9% (active); that for `Cc1ccc(C)c(C(=O)COC(=O)c2ccc(Br)o2)c1` was -15.9% (inactive). Take `CCOc1ccc(NCC(=O)N/N=C/c2cc([N+](=O)[O-])ccc2O)cc1`: the inhibition was 5.2% (inactive). Then `Cc1cc(Cl)c2cc(C(=O)O)ccc2n1`, with 3.5% (inactive); and `O=[N+]([O-])c1ccc(C=NC23CN4CN(CN(C4)C2)C3)s1`, with 94.6% (active); and `O=C1N=c2ccccc2=C1c1sc(=Nc2ccccc2)n(-c2ccccc2)c1O`, with -2% (inactive). Consider `O=C(CN1C(=O)S/C(=C/c2ccccc2F)C1=O)Nc1ccccc1C(=O)O`, for which the inhibition was 6.5% (inactive). As to `O=C1N=C(N=Nc2c(O)[nH]c3ccccc23)S/C1=C/c1ccc(Br)cc1`, the inhibition was 53.2% (active). With `CC(=O)NC1=C(Cl)C(=O)c2ccccc2C1=O`, the inhibition is 106% (active). Then `COc1ccc2noc3c2c1C(=O)c1ccccc1-3`, with 102% (active) and -3.3% (inactive); and `O=C(O)C1Nc2c(C(=O)N3CCOCC3)cccc2C2C=CCC12` (stereo not given), with 0.2% (inactive); and `O=C1NN(c2ccccc2)C(=O)/C1=C/c1ccc(-c2ccc(F)cc2)o1`, with -3.3% (inactive).

Regarding `CCOc1cc(C=C2C(=O)c3ccccc3C2=O)ccc1OCc1ccc(Cl)cc1Cl`, the inhibition is 2% (inactive).

As to `Cc1ccc(-c2ccccc2)n1-c1cccc(C(=O)O)c1`, the inhibition was 2.4% (inactive). Then `O=C(CN1C(=O)/C(=C/c2ccccc2)SC1=S)Nc1cccc(C(=O)O)c1`, with -1% (inactive); and `Cc1ccc(C(=O)Nc2ccc(N3CCOCC3)c(Cl)c2)cc1C`, with 5.9% (inactive).

`CCn1c(/N=C/c2c(O)ccc3ccccc23)nc2ccccc21`: the inhibition was 78.4% (active). The value for `Oc1ccc(Br)cc1C=Nc1ccc(Cl)c2cccnc12` was 14.2% (inactive); that for `O=C1/C(=C\c2ccco2)CC2CC1C/C(=C/c1ccco1)C2=O` was 55.6% (active). Then `O=C1NC(=S)S/C1=C\c1ccccc1[N+](=O)[O-]`, with 122% (active); and `O=[N+]([O-])c1ccc(OCCCCCN2CCCCC2)cc1`, with 0.4% (inactive); and `COc1ccc(C2NC(=S)NC(C)=C2C(=O)Nc2ccccc2)c(OC)c1` (stereo not given), with 1.7% (inactive). The value for `Cc1ccc(S(=O)(=O)NC(=O)N2CCc3ccccc32)cc1` was 4.5% (inactive); that for `Cc1ccc(N(C)S(=O)(=O)c2ccc(Cl)cc2)cc1` was -0.1% (inactive); that for `CCOC(=O)CCn1nnc(N)n1` was -5% (inactive). Regarding `CC(=O)Nc1ccc(N=Cc2ccc([N+](=O)[O-])s2)cc1`, the inhibition was 1.2% (inactive). As for `CCSc1nc(N)c2c3c(sc2n1)COC(C)(CC)C3` (stereo not given), the inhibition is 3.9% (inactive). Then `CCOc1ccc(N(CC(=O)NCc2ccc(Cl)cc2)S(C)(=O)=O)cc1`, with -2.6% (inactive); and `CCN(CC)c1ccc(/C=N/NC(=O)Cn2nnc(-c3ccccc3)n2)c(O)c1`, with 0.8% (inactive); and `Cc1cc(/C=C2\C(=O)NC(=S)N(c3cccc(Cl)c3)C2=O)c(C)n1C`, with -0.4% (inactive). Take `Cc1ccc(S(=O)(=O)Cc2ccc(C(=O)N3CCN(c4ccc(F)cc4)CC3)o2)cc1`: the inhibition was -8.1% (inactive). `COn1c(C)c(C)c2c3nonc3ccc21`: the inhibition is 86.9% (active). For `O=C1NC(=O)N(c2ccc(Br)cc2)C(=O)/C1=C/c1ccco1`, the inhibition is 46.2% (inactive). `O=[N+]([O-])c1ccc(C2Nc3ccc([N+](=O)[O-])cc3C3C=CCC32)cc1` (stereo not given): the inhibition is 6.6% (inactive). In the case of `COc1cc(/C=N/Nc2nncc(=O)[nH]2)ccc1O`, the inhibition was -0.1% (inactive).

`CC(=O)c1ccc(N2C(=O)c3c(Cl)c(Cl)c(Cl)c(Cl)c3C2=O)cc1`: the inhibition is 1.4% (inactive). The value for `O=C1CC(c2ccccc2)CC2=C1C(c1cccnc1)Nc1ccc(C(=O)c3ccccc3)cc1N2` (stereo not given) was 8.5% (inactive); that for `Cc1ccc(-c2nnn(CC(=O)N(Cc3ccccc3)C(C(=O)NC3CCCC3)c3ccncc3)n2)o1` (stereo not given) was -0.8% (inactive).

Values taken from PubChem BioAssay AID425 (Sanford-Burnham Center for Chemical Genomics, 2006).
